Hits are enriched below; roughly 3.7% of the tested compounds scored in any of these assays.
FMDV inh = antivirals against foot and mouth disease virus; AID 1159524; hit rate 1.2% among 410,000; Potency, µM (top dose mostly 57.9 µM), without a hit: at the highest dose activity change, negative = inhibition, actives largely listed as inhibitors; FMDV antiviral cell-based qHTS; calls by dose curve; tested in HEK293T cells; note: read-out not given here; nearly all actives have a fitted effect of over 45% in size
Sm TGR inh = blocks Schistosoma mansoni thioredoxin glutathione reductase; purified TGR, DTNB reduction, TNB absorbance 405 nm; Potency, µM (titrated, usually from 114 µM), without a hit: at the highest dose activity change, negative = inhibition, most hits filed as inhibitors; hit rate 3% among 360,000; AID 485364; note: nearly all actives have a fitted effect of over 60% in size
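First, TGR (20 nM dispensed) and NADPH were mixed with compound. Second, a 15 min room-temperature incubation followed. Third, further NADPH and then DTNB were added to start the reaction. Finally, TNB absorbance was monitored kinetically.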
Tb PYK inh = T. brucei pyruvate kinase inhibition; TbPYK enzyme, Kinase-Glo Plus ATP luminescence, 45 min; Potency, µM (series often up to 76.8 µM), for inactives: at the top dose activity, negative = inhibition, most hits filed as inhibitors; hit rate 0.12% among 410,000; AID 624173; note: nearly all actives have a fitted effect of over 50% in size
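T. brucei PYK with substrate was exposed to pin-transferred compounds across a concentration series, then started with 130 uM ADP (final). After 45 min at room temperature, Kinase-Glo Plus luminescence was read, normalized and curve-fitted.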
RE007 growth inh = less growth of the S. pombe RE007 Vpr strain; hit rate 0.21% among 360,000; Potency, µM (titrated, usually from 92.2 µM), inactives show at the top dose activity change, negative = less growth, usual class: inhibitors; S. pombe RE007 Vpr strain, BacTiter-Glo ATP luminescence, 24 h; active = well fitted falling curve with a large enough effect; inconclusive = small, poorly fitted or top-dose-only effect; inactive = no such curve, though single readings can be large or run the other way; note: nearly all actives have a fitted effect of over 50% in size
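Fission yeast RE007 carrying one integrated HIV-1 vpr copy, seeded at OD 0.01 in PMG+AL medium with 23 nL pinned compound. Grown 24 h at 30 degrees; viability read by BacTiter-Glo luminescence after 5 min.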
Starred values were filed as active, the others as inactive; ? = inconclusive; / = not tested or not shown; [ ] = remark or other dose. Unless noted, calls come from the whole dose curve; as a rule, active = well fitted curve in the direction sought with a large enough effect; inconclusive = small, poorly fitted or top-dose-only effect, or another doubt; inactive = no such curve, though single readings can be large; an effect the other way counts as inactive or inconclusive. % is set by controls: 0 for no effect and ±100 for the full control effect; potency is the fitted concentration of half-maximal effect.

SMILES	FMDV inh	Sm TGR inh	Tb PYK inh	RE007 growth inh
Cc1cccc2cc(CN(C(=O)c3cccc(Cl)c3)c3ccccc3)c(=O)[nH]c12	-16%	21%	0%	/
O=C1CC(N2CCOCC2)C(=O)N1c1cc(Cl)cc(Cl)c1 (centres undefined)	-4%	35µM*	0%	11µM*
Cc1c(Cl)cccc1NC(CC(=O)c1ccccc1)C(=O)OCC(=O)c1cccs1 (centres undefined)	45%	8.9µM*	-6%	?
NC(=O)C1c2ccccc2CCc2ccccc21	/	/	2%	/
COCc1cc(=O)[nH]c(SCCS(=O)(=O)c2ccc(Cl)cc2Cl)n1	-16%	0.32µM*	-4%	-5%
O=C(N/N=C/c1cccnc1)c1ccccc1	0%	2%	0%	16%
CC1CCCCC1NC(=O)NC(=O)CCl (centres undefined)	?	14µM*	-5%	-5%
Nc1c(N2CCCC2)cc(Cl)c2nonc12	?	56µM*	-14%	-28%
COC(=O)c1ccc(CNC(=O)C(C)N=C2NS(=O)(=O)c3ccccc32)cc1 (centres undefined)	5%	0%	-10%	-11%
Cc1oc(-c2ccc3c(c2)OCCO3)cc1C(=O)O	2.2µM*	?	?	?
c1ccc(-c2nnc(CN3CCCc4ccccc43)o2)cc1	8%	40µM*	0%	-14%
O=c1[nH]c2ccc(Br)cc2o1	2%	/	-2%	-13%
COc1ccccc1NC1=C(NC(C)=O)C(=O)c2ccccc2C1=O	6%	4µM*	?	-29%
COc1cccc(CNC(=O)c2c(OC)cc(=O)n3c2CCN(C(=O)C2=C(C)OCCO2)CC3)c1	31%	/	/	/
O=C(Nc1ccc(N2CCN(C(=O)c3ccco3)CC2)c(Cl)c1)c1cc2ccccc2o1	8.9µM*	-3%	1%	-20%
CCCOc1ccc(C(=O)C(CN2CCCC2)c2ccccc2)cc1 (centres undefined)	18µM*	-12%	2%	-3%
CN1C(=O)N(CC(=O)N2CCN(S(=O)(=O)c3ccc(Cl)s3)CC2)C(=O)C12CCCCC2	0%	45µM*	-3%	13%
Cn1c2ccccc2c(=O)c2cc(C#CC3=CCCCC3)ccc21	-7%	2.2µM*	-17%	-13%
CC1=CN2C(=N)/C(=C/c3ccco3)C(=O)N=C2S1	-71%	-17%	3%	0%
CCCCN(C(=O)C1CCC1)c1c(N)n(CCC)c(=O)[nH]c1=O	-12%	6%	-1%	-10%
CC1CC(C)CN(C(=O)c2ccc(-c3ccc([N+](=O)[O-])cc3)o2)C1 (centres undefined)	25%	3.2µM*	-19%	?
CC(=O)Oc1cccc(/C=C2\C=C(c3ccc(C)cc3)OC2=O)c1	15%	/	-24%	-26%
COc1ccc(C2C=C(c3ccccc3)Nc3nc(NC(=O)c4ccc(C)cc4)nn32)cc1 (centres undefined)	10%	-6%	-14%	/
Cc1ccc(N2C(=O)C3C4C=CC(CNC(=S)N5CCN(c6cccc(C)c6)C(C)C5)(O4)C3C2=O)cc1 (centres undefined)	-1%	3.2µM*	-15%	2µM*
COc1ccc(CNC(=O)C2CCCN(S(=O)(=O)c3ccc4c(ccn4C)c3)C2)c(OC)c1 (centres undefined)	-11%	5%	-1%	/
SMILES	FMDV inh	Sm TGR inh	Tb PYK inh	RE007 growth inh
CC(C)OC(=O)CSc1nnc(Cc2ccccc2)n1Cc1ccco1	-14%	22µM*	-20%	5%
Cc1ccc(/C=C/c2nc3ccccc3n2S(=O)(=O)c2ccc(Br)cc2)cc1	-65%	3%	-22%	/
O=S(=O)(c1ccccc1)c1nc(-c2ccco2)oc1NCCCn1ccnc1	10%	40µM*	-12%	-4%
O=C1c2ccccc2C(O)(Cc2ccccc2)N1Cc1ccco1 (centres undefined)	/	45µM*	-12%	11%
COC(=O)N/N=C/c1c(C)c(C(=O)c2ccc(F)cc2)n2ccccc12	35µM*	2%	-6%	1%
Cc1ccc(-n2nc3c(N4CCCC(C(=O)NCc5ccc(Cl)cc5)C4)nnc(C)c3c2C)cc1 (centres undefined)	5%	-4%	2%	/
O=[N+]([O-])c1cc(/C=N\Nc2nccs2)ccc1O	/	28µM*	/	/
Cc1cccc(OCC(=O)Nc2cccc(OCc3cc(=O)n4cccc(C)c4n3)c2)c1	-28%	0%	-5%	/
CCN1CCCC1CNCc1cc2ccc(SC)cc2nc1-c1cc(OC)ccc1OC (centres undefined)	-2%	/	/	/
CCOC(=O)c1c(C)cc(O)c(C=O)c1O	-3%	/	/	/
CN1C(=O)C(C)(C)c2cc(S(=O)(=O)N3CCCC3C(=O)Nc3ccc(F)cc3)ccc21 (centres undefined)	-9%	3%	-8%	/
CCOC(=O)/C=C/C(=O)Nc1ccc(S(=O)(=O)Nc2nccs2)cc1	0%	45µM*	-6%	4%
Cc1ccc(/C=C/C(=O)NCCc2ccccc2)o1	12%	3.2µM*	?	2%
COc1ccc(CN2CCC(n3cc(C(=O)N4CCCC4)nn3)CC2)c(OC)c1C	-13%	/	/	/
Cc1ccc(NC(=O)Cn2nc(C(F)(F)F)c3c2CCCC3)cc1C	-13%	5%	5%	/
Cc1ccccc1CCNCc1c(C(=O)O)c(C)n(Cc2c(F)cccc2Cl)c1C	-15%	3%	-7%	/
Cc1cccnc1NC(=S)NC(=O)/C=C/c1ccco1	39%	?	4%	?
O=C(Nc1cc(Cl)cc(Cl)c1)c1ccc(F)c(S(=O)(=O)NC2CCCCC2)c1	12%	8%	3%	/
CC(C)CCNC(=O)CCc1nnc(Cc2c[nH]c3ccccc23)o1	12%	13µM*	-14%	-12%
CC1C/C(=C/c2ccccn2)C(=O)/C(=C/c2ccccn2)C1 (centres undefined)	6.3µM*	16µM*	3%	63µM*
COc1ccc(C(=O)N(Cc2cc3cccc(C)c3nc2N(C)C)CC2CCCO2)cc1 (centres undefined)	-3%	/	/	/
Cc1ccc(CN2CCc3nnc(C(C)NC(=O)c4cc(F)ccc4F)n3CC2)o1 (centres undefined)	-6%	/	/	/
O=C1NN(c2ccccc2)C(=O)/C1=C\c1cccc(OC(=O)c2cccs2)c1	?	35µM*	?	-3%
O=C(Nc1cccs1)N1CCN(c2ncccn2)CC1	5%	18µM*	8%	1%

Bioassay records deposited in PubChem by National Center for Advancing Translational Sciences (NCATS).
